PubChem BioAssay
For some assays here: Measured potencies and affinities stand elsewhere. Calls of active or inactive are those of the source. Unless noted, the rule behind the calls is not given here.

Experiments:
[1] = antimalarial activity against Dd2 strain (AID 2302;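 active = growth inhibition above 50% at the single 2 µM test dose, taken to imply half-maximal potency below 2 µM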;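 note: 0% = DMSO untreated growth and 100% = chloroquine plus artemisinin killed control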); conditions: P. falciparum Dd2 in RBCs, LDH growth readout, 72 h; at 2 µM; hits give high values
[2] = human hepatoma cell viability loss – ATP luminescence, cytotoxicity control for P. falciparum antimalarial project, primary screen (AID 2303;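 active = inhibition above 50%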;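 note: 0% = DMSO wells and 100% = digitonin-killed cells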); conditions: HepG2 viability, 24-48 h, at 10 µM, hits give high values
[3] = molecular target: L-lactate dehydrogenase (Plasmodium falciparum (isolate CDC / Honduras)) (UniProt Q27743); experiment: PfLDH activity inhibition – cell lysate, 3D7 strain, counter-screen for P. falciparum growth inhibition project (AID 2304);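 note: 0% = vehicle and 100% = reference inhibitor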; conditions: P. falciparum 3D7 crude extract, LDH APAD/NBT absorbance; at 2 µM; hits give high values
[4] = inhibition of 3D7 malaria parasite growth – strain 3D7 (AID 2306);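 note: 0% = DMSO wells and 100% = chloroquine plus artemisinin control wells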; conditions: P. falciparum 3D7 erythrocytic growth, LDH absorbance, 72 h; at 2 µM; hits give high values
[5] = molecular target: Calcium-dependent protein kinase 1 (Plasmodium falciparum (isolate 3D7)) (UniProt P62344); experiment: PfCDPK1 kinase inhibitors, biochemical, TCAMS library (AID 1159585; cut-off not given, nearly all actives have IC50 up to about 0.98 µM;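 note: inhibitors leave more ATP so luminescence rises with inhibition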); conditions: recombinant PfCDPK1, Kinase-Glo ATP depletion luminescence
[6] = molecular target: Plasmodium falciparum protein kinase 6 (PK6, PF3D7_1337100) (UniProt Q8IDW1); experiment: PfPK6 kinase inhibitors, biochemical, TCAMS library (AID 1159586); conditions: recombinant PfPK6, Kinase-Glo ATP depletion luminescence
[7] = molecular target: Protein kinase 7 (PK7), Plasmodium falciparum 3D7 (PF3D7_0213400) (UniProt Q7YTF7); experiment: inhibition of Plasmodium PK7 catalytic activity – biochemical, TCAMS antimalarial set, Kinase-Glo luminescence (AID 1159587); conditions: recombinant PfPK7, Kinase-Glo ATP depletion luminescence
[8] = molecular target: Calcium-dependent protein kinase 4 (Plasmodium falciparum (isolate 3D7)) (UniProt Q8IBS5); experiment: PfCDPK4 kinase inhibitors, biochemical, TCAMS library (AID 1159588; cut-off not given, nearly all actives have IC50 up to about 0.91 µM); conditions: recombinant PfCDPK4, Kinase-Glo ATP depletion luminescence
Calcium-dependent protein kinase 4 (Plasmodium falciparum (isolate 3D7)), sequence (Q8IBS5 whole entry, looked up): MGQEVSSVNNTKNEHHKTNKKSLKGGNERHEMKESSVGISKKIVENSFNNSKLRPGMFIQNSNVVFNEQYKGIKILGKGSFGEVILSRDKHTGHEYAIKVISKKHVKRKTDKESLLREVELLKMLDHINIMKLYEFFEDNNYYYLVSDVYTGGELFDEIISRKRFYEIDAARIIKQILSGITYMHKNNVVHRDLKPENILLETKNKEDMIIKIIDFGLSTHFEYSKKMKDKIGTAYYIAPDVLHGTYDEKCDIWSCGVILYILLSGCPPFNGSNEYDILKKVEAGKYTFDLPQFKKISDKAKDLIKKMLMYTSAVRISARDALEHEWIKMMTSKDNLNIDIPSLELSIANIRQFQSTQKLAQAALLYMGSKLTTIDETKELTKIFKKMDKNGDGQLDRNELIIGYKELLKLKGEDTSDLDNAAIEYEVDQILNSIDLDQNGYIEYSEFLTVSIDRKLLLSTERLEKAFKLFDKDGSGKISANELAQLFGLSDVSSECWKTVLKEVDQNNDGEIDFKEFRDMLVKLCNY

Plasmodium falciparum protein kinase 6 (PK6, PF3D7_1337100), sequence (Q8IDW1 1-305): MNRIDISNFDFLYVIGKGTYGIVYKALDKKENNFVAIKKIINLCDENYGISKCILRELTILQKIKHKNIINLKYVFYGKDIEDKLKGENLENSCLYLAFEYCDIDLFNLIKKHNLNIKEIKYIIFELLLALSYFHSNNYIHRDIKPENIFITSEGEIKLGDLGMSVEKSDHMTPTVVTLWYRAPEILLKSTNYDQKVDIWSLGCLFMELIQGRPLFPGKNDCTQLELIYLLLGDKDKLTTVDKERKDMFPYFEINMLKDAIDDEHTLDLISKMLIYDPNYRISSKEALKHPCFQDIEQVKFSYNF
Calcium-dependent protein kinase 1 (Plasmodium falciparum (isolate 3D7)), sequence (P62344 whole entry, looked up): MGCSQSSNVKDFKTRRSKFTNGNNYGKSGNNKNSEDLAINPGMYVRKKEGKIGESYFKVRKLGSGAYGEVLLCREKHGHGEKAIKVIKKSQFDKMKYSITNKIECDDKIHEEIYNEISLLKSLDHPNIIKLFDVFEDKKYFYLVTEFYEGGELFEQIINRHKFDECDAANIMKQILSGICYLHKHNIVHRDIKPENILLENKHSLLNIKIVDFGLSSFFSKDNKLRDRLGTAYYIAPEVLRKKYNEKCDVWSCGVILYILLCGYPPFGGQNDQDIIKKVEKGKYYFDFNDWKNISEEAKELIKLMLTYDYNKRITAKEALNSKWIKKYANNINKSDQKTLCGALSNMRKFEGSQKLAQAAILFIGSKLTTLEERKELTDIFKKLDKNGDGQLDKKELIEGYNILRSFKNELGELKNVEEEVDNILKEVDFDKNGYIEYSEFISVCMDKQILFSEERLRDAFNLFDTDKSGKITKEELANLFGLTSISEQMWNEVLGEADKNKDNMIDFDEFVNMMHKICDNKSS
L-lactate dehydrogenase (Plasmodium falciparum (isolate CDC / Honduras)), sequence (Q27743 whole entry, looked up): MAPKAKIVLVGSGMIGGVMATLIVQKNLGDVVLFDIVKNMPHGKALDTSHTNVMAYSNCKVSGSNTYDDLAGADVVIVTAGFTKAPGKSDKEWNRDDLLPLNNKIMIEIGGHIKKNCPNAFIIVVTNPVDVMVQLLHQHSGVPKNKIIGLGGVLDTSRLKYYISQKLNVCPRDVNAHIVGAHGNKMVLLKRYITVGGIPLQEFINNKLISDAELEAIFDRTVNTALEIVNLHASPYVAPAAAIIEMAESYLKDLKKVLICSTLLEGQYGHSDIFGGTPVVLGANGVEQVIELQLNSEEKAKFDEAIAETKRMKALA
Protein kinase 7 (PK7), Plasmodium falciparum 3D7 (PF3D7_0213400), sequence (Q7YTF7 1-343): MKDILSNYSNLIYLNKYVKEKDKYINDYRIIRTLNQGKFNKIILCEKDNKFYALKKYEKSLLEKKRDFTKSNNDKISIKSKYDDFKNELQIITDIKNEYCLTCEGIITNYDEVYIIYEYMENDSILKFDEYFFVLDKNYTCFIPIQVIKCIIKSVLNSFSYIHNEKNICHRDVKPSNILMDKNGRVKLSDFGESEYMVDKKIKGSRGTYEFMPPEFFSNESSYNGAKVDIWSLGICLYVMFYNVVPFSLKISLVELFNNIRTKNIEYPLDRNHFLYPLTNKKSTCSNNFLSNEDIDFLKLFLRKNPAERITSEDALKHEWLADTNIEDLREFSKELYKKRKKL

COc1c(C)cc(I)cc1CNCCCNc1cc(=O)c2ccccc2[nH]1
active: growth inhibition [4] 84%
inactive: growth inhibition [1] -2% | inhibition [2] -1% | inhibition [3] 2% | outcome [5] | outcome [6] | outcome [7] | outcome [8]

Cc1cc(-c2ccc3occ(CCN)c3c2)cnc1N
inactive: inhibition [2] -5% | inhibition [3] -2% | outcome [5] | outcome [6] | outcome [7] | outcome [8]
active: growth inhibition [1] 56% | growth inhibition [4] 92%

CCn1cc(CN2CCCC(C(=O)Nc3ccc(-c4nc5ccccc5[nH]4)cc3)C2)c(C)n1 (stereo not given)
inactive: growth inhibition [1] 28% | inhibition [2] 22% | inhibition [3] 2% | outcome [5] | outcome [6] | outcome [7] | outcome [8]
active: growth inhibition [4] 100%

O=C(Nc1ccccc1)N(Cc1ccc(-c2cccc(CNCc3ccc4c(c3)OCO4)c2)cc1)C1CCN(Cc2ccccc2)CC1
inactive: inhibition [2] 29% | inhibition [3] -1% | outcome [5] | outcome [6] | outcome [7] | outcome [8]
active: growth inhibition [1] 65% | growth inhibition [4] 100%

Cc1cc(NCCC(=O)Nc2ccccc2)nc(NCC2CCCCC2)n1
inactive: inhibition [2] 14% | inhibition [3] 3% | outcome [5] | outcome [6] | outcome [7] | outcome [8]
active: growth inhibition [1] 62% | growth inhibition [4] 100%

CC(=O)Nc1ccc(CN2CCC(NC(=O)c3ccc(-c4ccc(N(C)C)cc4)s3)CC2)cc1
inactive: inhibition [2] 20% | inhibition [3] -1% | outcome [5] | outcome [6] | outcome [7] | outcome [8]
active: growth inhibition [1] 57% | growth inhibition [4] 100%

Cc1nc(Nc2ccc(F)cc2)nc(N2CCc3ccccc3C2C)c1CO (stereo not given)
inactive: inhibition [2] -9% | inhibition [3] -4% | outcome [5] | outcome [6] | outcome [7] | outcome [8]
active: growth inhibition [1] 95% | growth inhibition [4] 101%

COc1cccc(C2CCN(CCN3CCC(NC(=O)c4ccc(-c5ccc(Cl)cc5)cc4)CC3)CC2)c1
active: growth inhibition [4] 93%
inactive: growth inhibition [1] 42% | inhibition [2] 31% | inhibition [3] -12% | outcome [5] | outcome [6] | outcome [7] | outcome [8]

Fc1ccccc1-c1cc(Nc2ccncc2)nc(-c2cccnc2)n1
inactive: inhibition [3] 3% | outcome [5] | outcome [6] | outcome [7] | outcome [8]
active: growth inhibition [1] 89% | inhibition [2] 91% | growth inhibition [4] 103%

Cc1cccc(C)c1C1CCN(CCCCNC(=O)c2cc3ccccc3[nH]2)CC1
inactive: growth inhibition [1] 18% | inhibition [2] 46% | inhibition [3] 4% | outcome [5] | outcome [6] | outcome [7] | outcome [8]
active: growth inhibition [4] 90%

CCC(CC)C(CC(=O)NC(C)(C)CCc1ccccc1OC)Nc1ccc(C#N)c2ccccc12 (stereo not given)
active: growth inhibition [1] 91% | growth inhibition [4] 93%
inactive: inhibition [2] 9% | inhibition [3] -1% | outcome [5] | outcome [6] | outcome [7] | outcome [8]

COc1cc(N)c(Cl)cc1C(=O)NC1CCC(NCC2CCCCC2)CC1 (stereo not given)
inactive: inhibition [2] 18% | inhibition [3] 0% | outcome [5] | outcome [6] | outcome [7] | outcome [8]
active: growth inhibition [1] 85% | growth inhibition [4] 90%

COc1ccc(-c2cccc(NC(=O)c3cccc(C#N)c3)c2)cc1CN1CCC(O)CC1
active: growth inhibition [4] 97%
inactive: growth inhibition [1] 13% | inhibition [2] 30% | inhibition [3] -3% | outcome [5] | outcome [6] | outcome [7] | outcome [8]

CNC(=O)C1Cc2c([nH]c3cc(Br)ccc23)C2(CCN(CCc3ccccc3)CC2)N1 (stereo not given)
inactive: growth inhibition [1] 31% | inhibition [2] 10% | inhibition [3] -8% | outcome [5] | outcome [6] | outcome [7] | outcome [8]
active: growth inhibition [4] 101%

Cc1cccc2[nH]c(-c3cccc(-c4ccc(CNCc5ccccc5)cc4)c3)nc12
inactive: inhibition [2] 33% | inhibition [3] -3% | outcome [5] | outcome [6] | outcome [7] | outcome [8]
active: growth inhibition [1] 100% | growth inhibition [4] 99%

COc1ccc(-c2onc(C(F)(F)F)c2-c2ccc(Br)cc2)c(O)c1
inactive: inhibition [2] 7% | inhibition [3] 4% | outcome [5] | outcome [6] | outcome [7] | outcome [8]
active: growth inhibition [1] 77% | growth inhibition [4] 99%

COc1ccc(S(=O)(=O)N2CCCC(C)C2)cc1N1CCN(C(=O)c2ccc([N+](=O)[O-])o2)CC1 (stereo not given)
inactive: growth inhibition [1] 4% | inhibition [2] -3% | inhibition [3] -2% | outcome [5] | outcome [6] | outcome [7] | outcome [8]
active: growth inhibition [4] 94%

COc1ccc(C=NNc2cc(C)nc3ccc(OC)cc23)c(OC)c1
inactive: inhibition [2] 23% | inhibition [3] -5% | outcome [5] | outcome [6] | outcome [7] | outcome [8]
active: growth inhibition [1] 95% | growth inhibition [4] 100%

O=c1cc(NCCCCNCc2cccc(Cl)c2)[nH]c2ccccc12
inactive: growth inhibition [1] 41% | inhibition [2] 2% | inhibition [3] -3% | outcome [5] | outcome [6] | outcome [7] | outcome [8]
active: growth inhibition [4] 98%

O=S1c2ccccc2Sc2ccccc21
active: growth inhibition [4] 99%
inactive: growth inhibition [1] -1% | inhibition [2] 48% | inhibition [3] 6% | outcome [5] | outcome [6] | outcome [7] | outcome [8]

Fc1ccc2[nH]c(-c3ccccc3)nc2c1CN1CCC(N2CCCC2)CC1
active: growth inhibition [4] 100%
inactive: growth inhibition [1] 30% | inhibition [2] 2% | inhibition [3] -2% | outcome [5] | outcome [6] | outcome [7] | outcome [8]

COc1ccc(CCNC(=O)c2cc3c(=O)n4cccc(C)c4nc3n(C)c2=N)cc1
inactive: inhibition [2] 22% | inhibition [3] 4% | outcome [5] | outcome [6] | outcome [7] | outcome [8]
active: growth inhibition [1] 99% | growth inhibition [4] 99%

CC(=O)c1ccc(N2C(=O)C3C(Cc4ccc(OC(C)(C)C)cc4)NC4(C(=O)N(Cc5ccc(C(C)(C)C)cc5)c5ccccc54)C3C2=O)cc1 (stereo not given)
active: growth inhibition [1] 81% | growth inhibition [4] 86%
inactive: inhibition [2] 13% | inhibition [3] 4% | outcome [5] | outcome [6] | outcome [7] | outcome [8]

O=c1ccc2ccc(F)c3c2n1CC3CN1CCC(NCc2cccc(-c3cccs3)c2)CC1 (stereo not given)
active: growth inhibition [1] 75% | growth inhibition [4] 100%
inactive: inhibition [2] 17% | inhibition [3] 0% | outcome [5] | outcome [6] | outcome [7] | outcome [8]

CC(C)CNC(=O)c1ccnc(-c2ccc(CNC3Cc4ccccc4C3)cc2)c1
active: growth inhibition [4] 99%
inactive: growth inhibition [1] 29% | inhibition [2] 25% | inhibition [3] -5% | outcome [5] | outcome [6] | outcome [7] | outcome [8]

CC(=O)Nc1ccc(CN2CCC(CNC(=O)c3cc(-c4cccc(C(F)(F)F)c4)cs3)C2)cc1 (stereo not given)
active: growth inhibition [4] 97%
inactive: growth inhibition [1] 3% | inhibition [2] 24% | inhibition [3] 2% | outcome [5] | outcome [6] | outcome [7] | outcome [8]

COc1ccc2c(NN=Cc3ccccc3Cl)ccnc2c1
active: growth inhibition [4] 99%
inactive: growth inhibition [1] 46% | inhibition [2] 10% | inhibition [3] -6% | outcome [5] | outcome [6] | outcome [7] | outcome [8]

CC(C)CCN1CCC(Oc2ccc(NC(=O)c3ccsc3)cc2Cl)CC1
active: growth inhibition [1] 81% | growth inhibition [4] 89%
inactive: inhibition [2] 19% | inhibition [3] 0% | outcome [5] | outcome [6] | outcome [7] | outcome [8]

CCCCCN1CCC(NS(=O)(=O)c2cccc(C(=O)Nc3ccc(C(F)(F)F)cc3)c2)C1 (stereo not given)
active: growth inhibition [4] 95%
inactive: growth inhibition [1] 5% | inhibition [2] 45% | inhibition [3] -3% | outcome [5] | outcome [6] | outcome [7] | outcome [8]

COc1c(C2CCN(CCCCNC(=O)c3ccc(-c4ccc(C(F)(F)F)cc4)c(C(=O)OC(C)C)c3)CC2)ccc2c1CCCC2
active: growth inhibition [4] 90%
inactive: growth inhibition [1] 30% | inhibition [2] 24% | inhibition [3] 0% | outcome [5] | outcome [6] | outcome [7] | outcome [8]

Cc1ccc(NC(=O)c2ccc(N3CCN(c4ccncc4)CC3)cn2)cc1F
active: growth inhibition [1] 77% | growth inhibition [4] 98%
inactive: inhibition [2] 2% | inhibition [3] 2% | outcome [5] | outcome [6] | outcome [7] | outcome [8]

CC(=O)N[C@H](C(=O)Nc1ccc(-c2ccc(-c3nc4ccc(C(F)(F)F)cc4[nH]3)cc2)cc1)C(C)C
active: growth inhibition [1] 76% | growth inhibition [4] 88%
inactive: inhibition [2] 24% | inhibition [3] 7% | outcome [5] | outcome [6] | outcome [7] | outcome [8]

c1ccc(-c2cc3cccc(-c4nc5ccncc5[nH]4)c3o2)cc1
inactive: inhibition [2] 37% | inhibition [3] -6% | outcome [5] | outcome [6] | outcome [7] | outcome [8]
active: growth inhibition [1] 95% | growth inhibition [4] 100%

Cc1cc(C)c(NC(=O)N2CCCN(CCCCCNC(=O)/C=C/c3ccc(Cl)c(Cl)c3)CC2)c(C)c1
inactive: growth inhibition [1] -1% | inhibition [2] 12% | inhibition [3] 3% | outcome [5] | outcome [6] | outcome [7] | outcome [8]
active: growth inhibition [4] 91%

COC(=O)c1cc(OC)c(OC)cc1NC(=O)NC12CC3CC(CC(C3)C1)C2
active: growth inhibition [4] 94%
inactive: growth inhibition [1] 3% | inhibition [2] 6% | inhibition [3] 6% | outcome [5] | outcome [6] | outcome [7] | outcome [8]

N[C@@H](COc1cccc2c(-c3ccncc3)c(-c3cccc(NC(=O)Nc4ccccc4)c3)nn12)c1ccccc1
inactive: inhibition [2] 9% | inhibition [3] 2% | outcome [5] | outcome [6] | outcome [7] | outcome [8]
active: growth inhibition [1] 71% | growth inhibition [4] 101%

Cc1cccc2[nH]c(-c3ccc(-c4ccc(CNCCCNS(C)(=O)=O)cc4)s3)nc12
inactive: growth inhibition [1] 4% | inhibition [2] 13% | inhibition [3] 3% | outcome [5] | outcome [6] | outcome [7] | outcome [8]
active: growth inhibition [4] 99%

CCN(CC)CCN(Cc1ccc(-c2ccc(C(F)(F)F)cc2)cc1)C(=O)Cn1c(CCc2cccc(F)c2F)nc(=O)c2cccnc21
inactive: inhibition [3] 2% | outcome [5] | outcome [6] | outcome [7] | outcome [8]
active: growth inhibition [1] 89% | inhibition [2] 75% | growth inhibition [4] 101%

COc1cccc2c1CCN(CCN1CCC(CNC(=O)c3ccc(-c4ccc(C#N)cc4)cc3)CC1)C2
inactive: inhibition [3] 6% | outcome [5] | outcome [6] | outcome [7] | outcome [8]
active: growth inhibition [1] 98% | inhibition [2] 57% | growth inhibition [4] 99%

CCOc1ccc2nc(N(CCCn3ccnc3)C(=O)C=Cc3cccs3)sc2c1
inactive: inhibition [2] -1% | inhibition [3] -1% | outcome [5] | outcome [6] | outcome [7] | outcome [8]
active: growth inhibition [1] 97% | growth inhibition [4] 97%
